Laboratory results published in PubChem BioAssay AID2111 (National Center for Advancing Translational Sciences (NCATS), 2009).
Several values for one entry are separate records, joined by “and”; a condition that tells them apart may be missing. Equal entries are not always repeated. Activity calls are given as the source filed them. Calls come from the whole dose curve; as a rule, active = well fitted curve in either direction with a large enough effect; inconclusive = small, poorly fitted or top-dose-only effect; inactive = no such curve, though single readings can be large or run the other way.

target: Lysosomal alpha-glucosidase (Homo sapiens) (UniProt P10253); assay: Confirmation of Inhibitors and Activators of Human alpha-Glucosidase From Spleen Homogenate Using an Alternate Red Fluorescent Susbtrate; conditions: resorufin-glucoside fluorescence; series mostly up to 62.8 µM
From the text: NIH Chemical Genomics Center [NCGC] NIH Molecular Libraries Probe Production centers Network [MLPCN] MLPCN Grant: 1R03MH084841-01 Assay Submitter (PI): Wei Zheng NCGC Assay Overview: Alpha-glucosidase is responsible for hydrolysis of terminal, non-reducing 1,4-linked alpha-D-glucose residues with release of alpha-D-glucose. It is a lysosomal hydrolase that is required for the degradation of a small percentage (1-3%) of cellular glycogen in human. Deficiency of this enzyme results in glycogen-storage disease type II (GSDII), also referred to as Pompe disease, an autosomal recessive disorder. Structurally normal glycogen is accumulated in lysosomes and cytoplasm in affected patients, primarily in muscle tissues. Excessive glycogen storage within lysosomes may interrupt normal functioning of other organelles and leads to cellular injury. In turn, this leads to enlargement and dysfunction of the entire organ involved (eg, cardiomyopathy and muscle weakness). It has reported that the improper folding and trafficking of alpha-glucosidase resultinged from the genetic mutations may account for a significant number of Pomrope patients. […] We optimized this alpha-glucosidase assay in 1536-well plate format for identifying the novel small molecule inhibitors with the structures other than the sugar analogs in order to develop the new pharmacological chaperones. In particular, this assay is directed towards discovering compounds active in a more natural setting, tissue homogenate, that may have been missed by screens of the purified enzyme under more stringent conditions. This assay attempted to confirm hits from the primary screening using an alternate fluor than the primary screen used.
NCGC Assay Protocol Summary: This is a fluorogenic enzyme assay with Resorufin-alpha-D-glucopyranoside as the substrate and human spleen homogenate containing alpha-glucosidase as the enzyme preparation. Upon hydrolysis of this fluorogenic substrate, the resulting product, resorufin (which excites at 573 nm and emits at 610 nm) can be detected by a fluorescence plate reader. Data were normalized to the controls for basal activity (without enzyme) and 100% activity (with enzyme). The AC50 values were determined from concentration-response data modeled with the standard Hill equation. Assay buffer: 50 mM citric acid (titrated with potassium phosphate to pH 5.0), 0.01% Tween-20 (pH 5.0 is an optimal condition for this enzyme assay) 1536-well assay protocol for the alpha-glucosidase from human spleen homogenate: (1) Add 2 ul/well spleen homogenate (1 ug) (2) Add 23 nL compounds in DMSO solution. The final titration was 0.5 nM to 58 uM. (3) Add 2 ul of substrate (1 mM final) (4) Incubate at 37 C for 40 min (5) Add 2 ul stop solution (1M NaOH and 1M Glycine mixture, pH 10) (6) Detect the assay plate in a ViewLux plate reader (PerkinElmer) with […]. Keywords: Alpha-glucosidase, Pompe Disease, pharmacological chaperone, chaperone therapy, high throughput screening, alpha-glucosidase inhibitor, MLSMR, MLSCN, NIH Roadmap, qHTS and NCGC

Question: `CC(=O)c1ccc(N2CCN(S(=O)(=O)c3cc4c(cc3Cl)NC(=O)C4)CC2)cc1` was tested. Which Potency did it give?
Answer: The Potency was 4.61 µM [inhibitor] (active) and 3.66 µM [inhibitor] (active).

Question: With `CC(=O)c1ccc(N2CCN(C(=O)c3ccc4c(c3)CC(=O)N4)CC2)cc1` as the compound, how does the Potency read?
Answer: The Potency was “inactive”.

Question: With `COc1ccc(CCn2c3c(c(=O)[nH]c2=S)CN(C)CN3)cc1OC` as the compound, how does the Potency read?
Answer: Its Potency is 31.6 µM (active).

Question: For `CCCN1CNc2c(c(=O)[nH]c(=S)n2CCc2ccc3c(c2)OCCO3)C1`, which Potency is on record?
Answer: The Potency was 8.91 µM (active).

Question: With `CCCN1CNc2c(c(=O)[nH]c(=S)n2CCc2ccc(Cl)c(Cl)c2)C1` as the compound, how does the Potency read?
Answer: Its Potency is 8.91 µM (active).

Question: With `O=C1Cc2cc(S(=O)(=O)N3CCN(c4ccc([N+](=O)[O-])cc4)CC3)ccc2N1` as the compound, how does the Potency read?
Answer: The Potency was 5.8 µM [inhibitor] (active).

Question: For `CCCN1CNc2c(c(=O)[nH]c(=S)n2CCc2ccc(OC)cc2OC)C1`, which Potency is on record?
Answer: The Potency was 8.91 µM (active).

Question: With `O=C1Cc2cc(S(=O)(=O)N3CCN(c4ccc(O)cc4)CC3)ccc2N1` as the compound, how does the Potency read?
Answer: The Potency was 11.9 µM [inhibitor] (active).

Question: With `CCCN1CNc2c(c(=O)[nH]c(=S)n2CCc2cccc(OC)c2)C1` as the compound, how does the Potency read?
Answer: Its Potency is 10 µM (active).

Question: With `CCCN1CNc2c(c(=O)[nH]c(=S)n2CCc2cc(OC)cc(OC)c2)C1` as the compound, how does the Potency read?
Answer: The Potency was 7.94 µM (active).

Question: For `CC(=O)N1CCN(c2ccc(NS(=O)(=O)c3ccc4c(c3)CC(=O)N4)cc2)CC1`, which Potency is on record?
Answer: The Potency was “inactive”.

Question: For `CCCN1CNc2c(c(=O)[nH]c(=O)n2CCc2ccc(OC)c(OC)c2)C1`, which Potency is on record?
Answer: The Potency was 15.8 µM (active).

Question: Which Potency does the source give for `O=Cc1ccc(N2CCN(S(=O)(=O)c3ccc4c(c3)CC(=O)N4)CC2)cc1` here?
Answer: The Potency was 5.17 µM [inhibitor] (active).

Question: With `O=C1Cc2cc(S(=O)(=O)N3CCN(c4ccc(F)cc4)CC3)ccc2N1` as the compound, how does the Potency read?
Answer: Its Potency is 59.5 µM [inhibitor] (active).

Question: For `CCCN1CNc2c(c(=O)[nH]c(=S)n2CCc2cc(Cl)cc(Cl)c2)C1`, which Potency is on record?
Answer: The Potency was 12.6 µM (active).

Question: How did the Potency turn out when `O=C1Cc2cc(S(=O)(=O)N3CCN(c4cccc(C(F)(F)F)c4)CC3)ccc2N1` was run?
Answer: The Potency was 8.41 µM [inhibitor] (active).

Question: For `CCCN1CNc2c(c(=O)[nH]c(=S)n2CCc2ccc(Cl)cc2Cl)C1`, which Potency is on record?
Answer: The Potency was 7.94 µM (active).

Question: How did the Potency turn out when `CC(=O)c1ccc(N2CCN(S(=O)(=O)c3ccc4[nH]c(=O)oc4c3)CC2)cc1` was run?
Answer: The Potency was “inactive”.

Question: How did the Potency turn out when `O=C1Cc2cc(S(=O)(=O)N3CCN(c4ccc(CO)cc4)CC3)ccc2N1` was run?
Answer: Its Potency is 13 µM [inhibitor] (active).

Question: Which Potency does the source give for `COC(=O)c1ccc(N2CCN(S(=O)(=O)c3ccc4c(c3)CC(=O)N4)CC2)cc1` here?
Answer: Its Potency is 1.16 µM [inhibitor] (active).

Question: Which Potency does the source give for `COc1ccc(CCn2c3c(c(=O)[nH]c2=S)CN(C(C)C)CN3)cc1OC` here?
Answer: The Potency was 12.6 µM (active).

Question: For `CCCN1CNc2c(c(=O)[nH]c(=S)n2CCc2cccc(C)c2)C1`, which Potency is on record?
Answer: The Potency was 15.8 µM (active).

Question: With `CC(=O)c1ccc(N2CCN(S(=O)(=O)c3ccc4c(c3)OCC(=O)N4)CC2)cc1` as the compound, how does the Potency read?
Answer: Its Potency is “inactive”.

Question: How did the Potency turn out when `O=S(=O)(c1ccc(Cl)cc1)N1CCN(c2nc(Nc3cc(Cl)ccc3O)nc3ccccc23)CC1` was run?
Answer: Its Potency is “inactive”.

Question: Which Potency does the source give for `CCCN1CNc2c(c(=O)[nH]c(=S)n2CCc2c(Cl)cccc2Cl)C1` here?
Answer: The Potency was 5.01 µM (active).

Question: `CC(=O)c1ccc(N2CCN(S(=O)(=O)c3ccc4c(c3)n(C)c(=O)n4C)CC2)cc1` was tested. Which Potency did it give?
Answer: The Potency was “inactive”.

Question: Which Potency does the source give for `O=C1Cc2cc(S(=O)(=O)N3CCNCC3)ccc2N1` here?
Answer: The Potency was “inactive”.

Question: With `CCCN1CNc2c(c(=O)[nH]c(=S)n2CCC(C)C)C1` as the compound, how does the Potency read?
Answer: Its Potency is “inactive”.

Question: `CCCN1CNc2c(c(=O)[nH]c(=S)n2CCc2ccsc2)C1` was tested. Which Potency did it give?
Answer: Its Potency is 28.2 µM (active).

Question: `CCCN1CNc2c(c(=O)[nH]c(=S)n2CCC)C1` was tested. Which Potency did it give?
Answer: Its Potency is “inactive”.

Question: `CCCN1CNc2c(c(=O)[nH]c(=S)n2CCc2cccc(Cl)c2)C1` was tested. Which Potency did it give?
Answer: The Potency was 15.8 µM (active).

Question: Which Potency does the source give for `O=C1Cc2cc(S(=O)(=O)N3CCN(c4ccc(C(F)(F)F)cc4)CC3)ccc2N1` here?
Answer: The Potency was “inactive”.

Question: How did the Potency turn out when `CC(=O)c1ccc(N2CCN(S(=O)(=O)c3ccc4c(c3)oc(=O)n4C)CC2)cc1` was run?
Answer: Its Potency is “inactive”.

Question: For `CC(=O)c1ccc(N2CCN(S(=O)(=O)c3ccc(N4CCCC4=O)cc3)CC2)cc1`, which Potency is on record?
Answer: The Potency was “inactive”.

Question: How did the Potency turn out when `CCCN1CNc2c(c(=O)[nH]c(=S)n2CCc2c(OC)cccc2OC)C1` was run?
Answer: Its Potency is 35.5 µM (active).

Question: For `CCCN1CNc2c(c(=O)[nH]c(=S)n2CCc2cccc(OC)c2OC)C1`, which Potency is on record?
Answer: Its Potency is 15.8 µM (active).

Question: For `O=C1Cc2cc(S(=O)(=O)N3CCN(c4ccc(Br)cc4)CC3)ccc2N1`, which Potency is on record?
Answer: Its Potency is “inactive”.

Question: With `CCCN1CNc2c(c(=O)[nH]c(=S)n2CCc2cccs2)C1` as the compound, how does the Potency read?
Answer: Its Potency is 31.6 µM (active).

Question: Which Potency does the source give for `CCCN1CNc2c(c(=O)[nH]c(=S)n2CCc2c(C)cccc2C)C1` here?
Answer: The Potency was 2.82 µM (active).

Question: Which Potency does the source give for `COc1ccc(C#Cc2c[nH]c(=O)c3cncnc23)cc1OC` here?
Answer: Its Potency is “inactive”.
